“And” between values parts separate entries of the source, which are not always exact repeats. Identical values can stand only once. ± gives the standard deviation of the averaged measurements.
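Note: End-point A600 read in BHI broth at 37 °C with 2% DMSO, inhibition computed as (1 − OD with compound plus ceftriaxone ÷ OD with ceftriaxone only) × 100.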

This assay concerns Listeria monocytogenes 10403S. Briefly: growth inhibition relative to ceftriaxone-alone control; higher = stronger potentiation of ceftriaxone growth inhibition. The settings on record: 10 µM; ceftriaxone 1 ug/ml; 12 h.
As for `CO[C@H]1C[C@@H]2CC[C@@H](C)[C@@](O)(O2)C(=O)C(=O)N2CCCC[C@H]2C(=O)O[C@H]([C@H](C)C[C@@H]2CC[C@@H](OC(=O)C(C)(CO)CO)[C@H](OC)C2)CC(=O)[C@H](C)/C=C(\C)[C@@H](O)[C@@H](OC)C(=O)[C@H](C)C[C@H](C)/C=C/C=C/C=C/1C` [Temsirolimus (Torisel)], the growth inhibition is 19.8 ± 59%.

For `CNC(=O)CN1CCC(Oc2cc3c(Nc4cccc(Cl)c4F)ncnc3cc2OC)CC1`, the growth inhibition came to 0.347 ± 1.9%.

Turning to `Cc1ccc(NC(=O)c2ccoc2)cc1-c1ccc(C(=O)NCC2CC2)cc1`, the growth inhibition was 16.8 ± 3.1%.

Turning to `CN(C)C1CCN(C(=O)c2ccc(NC(=O)Nc3ccc(-c4nc(N5CCOCC5)nc(N5CCOCC5)n4)cc3)cc2)CC1`, the growth inhibition stood at 22.7 ± 7.4%.

Regarding `COc1cc(Nc2nccc(Nc3ccc4c(C)n[nH]c4c3)n2)cc(OC)c1OC`, the growth inhibition was -7.71 ± 14%.

With `CCn1c(-c2nonc2N)nc2ccncc21`, the growth inhibition was -0.136 ± 1.1%.

For `O=C1NC(=O)C(=Cc2ccc(-c3ccc(F)cc3)o2)S1` (stereo in doubt), the growth inhibition stood at 31.8 ± 28%.

In the case of `NC1(c2ccc(-c3nc4ccn5c(=O)[nH]nc5c4cc3-c3ccccc3)cc2)CCC1`, the growth inhibition was determined as 86.41 ± 0.47%.

In the case of `N#Cc1c(NC(=O)c2cccc3ccccc23)sc2c1CCCC2`, the growth inhibition was -6.35 ± 1.2%.

On to `NC(=O)c1ccc(-c2nc(-c3ccccn3)c(-c3ccc4c(c3)OCO4)[nH]2)cc1`, for which the growth inhibition was -0.443% and 16.4%.

Take `O=C(O)c1ccc2c(c1)nc(Nc1cccc(Cl)c1)c1ccncc12` [CX-4945 (Silmitasertib)]: the growth inhibition was 76.2 ± 9.6%.

In the case of `Cc1ccc(C(=O)Nc2cccc(C(F)(F)F)c2)cc1Nc1nc(-c2cccnc2)nc2c1cnn2C`, the growth inhibition is -1.9 ± 16%.

In the case of `Cc1c(NC(=O)OC[C@@H]2COCCN2)cn2ncnc(Nc3ccc4c(cnn4Cc4cccc(F)c4)c3)c12`, the growth inhibition turned out to be 44.1 ± 20%.

Take `CCC(=O)Nc1ccc(C)c(-c2ccc(C(=O)NCC3CC3)cc2)c1`: the growth inhibition is -2.46 ± 1.9%.

Take `O=C1Nc2ccccc2/C1=C/Nc1ccc(-n2cncn2)cc1`: the growth inhibition was 0.116 ± 3.5%.

On to `Nc1nc(-c2ccc3c(c2)C(=Cc2cc(Br)c(O)c(Br)c2)C(=O)N3)cs1`, for which the growth inhibition is 3.8 ± 2.8%.

Consider `CCS(=O)(=O)c1ccc(OC)c(Nc2ncc(-c3cccc(F)c3)o2)c1`, for which the growth inhibition worked out at 2.54 ± 2.8%.

As for `Nc1nc(-c2cccc(Cl)c2)c(-c2ccc3ncccc3n2)s1`, the growth inhibition is -7.03 ± 7.3%.

`NS(=O)(=O)c1ccc(N/N=C2\C(=O)Nc3ccc(-c4cnco4)cc32)cc1`: the growth inhibition came out at 0.00978 ± 0.57%.

With `CN1CCN(CCOc2cc(OC3CCOCC3)c3c(Nc4c(Cl)ccc5c4OCO5)ncnc3c2)CC1` [Saracatinib (AZD0530)], the growth inhibition was -2.45 ± 20%.

For `CCn1nnc2c(N3CCOCC3)nc(-c3ccc(NC(=O)Nc4ccc(C(=O)N5CCN(C)CC5)cc4)cc3)nc21`, the growth inhibition turned out to be 20.2 ± 19%.

With `COc1ccc(-c2nn3ncccc3c2-c2ccnc(Nc3ccc4c(c3)OCCO4)n2)cc1`, the growth inhibition is -7.96 ± 4.1%.

Take `CCn1c(-c2nonc2N)nc2c(C#CC(C)(C)O)ncc(OCC3CCNCC3)c21`: the growth inhibition is 29.8 ± 9.6%.

`CC(C)NC[C@@H](C(=O)N1CCN(c2ncnc3c2[C@H](C)C[C@H]3O)CC1)c1ccc(Cl)cc1`: the growth inhibition turned out to be 23.5 ± 8.6%.

For the compound `Cc1ccc2c(-c3ccnc(Nc4ccccc4)n3)c(-c3ccc(F)cc3)nn2n1`, the growth inhibition is -6.27 ± 1.4%.

For the compound `O=C(Nc1n[nH]c2cc(-c3ccc(F)cc3)ccc12)C1CC1`, the growth inhibition was -9.6 ± 16%.

Regarding `O=C(Nc1n[nH]c2cc(-c3cc(F)ccc3F)ccc12)C1CC1`, the growth inhibition was -0.453 ± 13%.

Consider `CN(C)Cc1cccc(N=C(c2ccccc2)c2c(O)[nH]c3cc(C(=O)N(C)C)ccc23)c1`, for which the growth inhibition turned out to be 26.5 ± 1.6%.

With `CC(=O)NCc1cccc(C#Cc2cncnc2Nc2ccc(OCc3cccc(F)c3)c(Cl)c2)c1`, the growth inhibition is -1.26 ± 2.3%.

On to `COc1cc2ncnc(Nc3ccc(C)c(O)c3)c2cc1OC`, for which the growth inhibition is -12.9 ± 9.4%.

Regarding `COc1cccc(-n2ncc3c(N/N=C/c4cccc(F)c4)ncnc32)c1`, the growth inhibition came to 6.27 ± 6.8%.

For the compound `CC1(C)CNc2cc(NC(=O)c3cccnc3NCc3ccncc3)ccc21` [Motesanib Diphosphate (AMG-706)], the growth inhibition is 22.2 ± 22%.

Regarding `CS(=O)(=O)CCNCc1ccc(-c2ccc3ncnc(Nc4ccc(OCc5cccc(F)c5)c(Cl)c4)c3c2)o1` [Lapatinib Ditosylate (Tykerb)], the growth inhibition was 42 ± 16%.

In the case of `O=C(O[C@H]1CN[C@H](C#Cc2cc3ncnc(Nc4ccc(OCc5cccc(F)c5)c(Cl)c4)c3s2)C1)N1CCOCC1`, the growth inhibition was determined as 14.3 ± 11%.

Regarding `CNC(=O)c1cccc(-c2ccc3c(N4CCOC[C@@H]4C)nc(N4CCOC[C@@H]4C)nc3n2)c1`, the growth inhibition stood at 1.51 ± 0.18%.

As for `CNC(=O)c1cncc(/C=C/c2ccccc2C)c1`, the growth inhibition came out at 25.3 ± 14%.

`COc1cccc(-n2ncc3c(N/N=C/c4ccc(C(=O)NCCN(C)C)cc4)ncnc32)c1`: the growth inhibition is 0.231 ± 2.8%.

`Cn1cc(-c2ccc3nnc(Sc4ccc5ncccc5c4)n3n2)cn1`: the growth inhibition was determined as 18 ± 20%.
